In PMC4336329 (PLoS ONE, 2015):
Out of some 310,000 compounds screened, about 2,200 (0.71%) showed an effect of 50% or more. Effects have a minus sign here. Shown is part of a subset that was picked to be rich in strong results.

molecular target: human ether-à-go-go-related gene (hERG) potassium channel (human, UniProt Q12809); assay: primary screen, population patch clamp on CHO cells stably expressing hERG; higher = less effect of the substance
Sequence (Q12809 whole entry, looked up): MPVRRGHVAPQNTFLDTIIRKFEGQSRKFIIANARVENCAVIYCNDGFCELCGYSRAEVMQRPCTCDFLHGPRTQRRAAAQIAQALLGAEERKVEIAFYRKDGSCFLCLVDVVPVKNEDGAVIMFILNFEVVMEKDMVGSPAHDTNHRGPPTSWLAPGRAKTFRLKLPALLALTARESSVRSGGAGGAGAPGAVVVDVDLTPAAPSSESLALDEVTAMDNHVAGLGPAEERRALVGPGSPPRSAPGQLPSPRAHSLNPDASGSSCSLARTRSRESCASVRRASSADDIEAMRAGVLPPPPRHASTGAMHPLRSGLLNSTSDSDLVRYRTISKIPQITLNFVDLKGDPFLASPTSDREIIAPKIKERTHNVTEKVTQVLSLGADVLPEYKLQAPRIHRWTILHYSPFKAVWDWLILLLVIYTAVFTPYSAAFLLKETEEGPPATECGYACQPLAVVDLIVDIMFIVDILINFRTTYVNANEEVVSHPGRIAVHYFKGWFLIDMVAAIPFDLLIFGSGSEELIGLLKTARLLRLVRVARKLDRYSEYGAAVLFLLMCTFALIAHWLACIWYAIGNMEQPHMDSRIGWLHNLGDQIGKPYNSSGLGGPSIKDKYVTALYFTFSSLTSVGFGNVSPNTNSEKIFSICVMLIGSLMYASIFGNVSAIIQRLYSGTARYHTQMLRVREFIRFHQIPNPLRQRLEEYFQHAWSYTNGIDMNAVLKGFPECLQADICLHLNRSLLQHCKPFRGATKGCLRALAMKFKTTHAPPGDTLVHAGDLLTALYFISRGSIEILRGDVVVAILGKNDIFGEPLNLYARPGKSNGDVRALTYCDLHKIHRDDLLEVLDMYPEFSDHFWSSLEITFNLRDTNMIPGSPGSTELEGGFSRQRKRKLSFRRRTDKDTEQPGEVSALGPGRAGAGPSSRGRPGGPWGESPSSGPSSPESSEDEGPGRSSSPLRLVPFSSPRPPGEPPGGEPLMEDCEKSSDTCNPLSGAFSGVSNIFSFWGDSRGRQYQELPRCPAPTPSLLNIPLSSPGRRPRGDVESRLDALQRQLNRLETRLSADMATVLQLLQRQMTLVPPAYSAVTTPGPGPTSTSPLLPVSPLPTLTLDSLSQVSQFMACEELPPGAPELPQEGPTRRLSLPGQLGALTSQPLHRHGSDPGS

Row | SMILES | hERG current change (%, negative = inhibition) at 1uM [%]
1 | Cn1c(CCN2CCCCC2)nc2cc(NS(=O)(=O)c3ccc(F)cc3)ccc21 | -57.5
2 | Cc1ccc(N(CC(=O)NC(C)(C)C)C(=O)CNC(=O)c2cccs2)cc1 | 7.4
3 | COc1cccc(-c2c(C#N)c(N)nc3c2c(C)nn3-c2ccccc2)c1O | 1.84
4 | COCCN(C(=O)CSc1nc(-c2ccccc2)cn1N)c1c(N)n(Cc2ccccc2)c(=O)[nH]c1=O | 3.04
5 | COc1ccc(CN2CCN(Cc3ccccc3F)CC2)c(OC)c1.O=C(O)C(=O)O | -36
6 | Cc1ccc(S(=O)(=O)c2cc3c(=O)n4ccccc4nc3n(C3CCCC3)c2=N)cc1 | 3.8
7 | CN1CCN(C2=C(Cl)C(=O)N(CCc3ccccc3)C2=O)CC1 | 17.7
8 | CSc1cccc(CN2CCCC(CNC(=O)c3ccc(F)cc3)C2)c1 (stereo not shown) | -19.1
9 | COc1cccc(NC(=S)NCc2cccnc2)c1 | 11.1
10 | C=CCN(CC=C)C(=O)C(=O)c1ccn(-c2c(C)csc2C(=O)OC)c1 | -59.3
11 | COc1ccc(CCNC(=O)C2CCN(Cc3nc(-c4cccc(Cl)c4)oc3C)CC2)cc1OC | -80.9
12 | CC1CCN(CCCCOc2ccccc2-c2ccccc2)CC1.O=C(O)C(=O)O | -74.9
13 | COC(=O)c1ccc(NC(=O)CCN2CCOCC2)cc1 | 6.71
14 | O=C(Nc1ccnn1C1CCN(Cc2ccc(Cl)cc2)CC1)C1CCCC1 | -37.2
15 | COc1ccc(S(=O)(=O)N2CCCC(N(C)CCc3ccccc3)C2)cc1OC (stereo not shown) | -26.5
16 | CCOCCCn1c(=NC(=O)c2cccs2)c(C#N)cc2c(=O)n3cccc(C)c3nc21 | -53.9
17 | CCCOc1ccc(N2C(=O)CC(NCCNc3ccc([N+](=O)[O-])cn3)C2=O)cc1 (stereo not shown) | -57.8
18 | CCC(=O)N1CCN(c2ccnc3cc(Cl)ccc23)CC1 | -25.7
19 | COc1cccc(C(=O)C2CCCN(Cc3ccc(OC)c(Cn4cncn4)c3)C2)c1 (stereo not shown) | -20.2
20 | O=C(NCCc1cccs1)C1CC(c2c(Cl)cccc2Cl)=NO1 (stereo not shown) | 10.6
21 | Clc1ccc2c(N3CCNCC3)ccnc2c1 | -15.4
22 | Cc1cc(N2CCN(S(=O)(=O)c3ccc(C)c(C)c3)CC2)c2ccccc2n1 | -18.3

Row | SMILES | hERG current change (%, negative = inhibition) at 1uM [%]
23 | O=C(CCc1nnc2n(CCc3ccccc3)c(=O)c3ccccc3n12)NCCCN1CCCCC1 | -9.25
24 | N=c1c(C(=O)NCC2CCCO2)cc2c(=O)n3ccccc3nc2n1Cc1ccccc1Cl (stereo not shown) | -46.8
25 | CCN1C(=O)/C(=C2\C=Cc3cc(C)ccc3N2CC)OC1=S | 14
26 | CCOC(=O)/C(C#N)=C/C=C1\C=Cc2ccccc2N1CC | 14.8
27 | Cc1ccc(CN2CCC(NC(=O)c3ccccc3)CC2)cc1 | -52.8
28 | Cn1c(CCN2CCOCC2)nc2cc(NC(=O)COc3ccc(Cl)cc3)ccc21 | 2
29 | COc1cccc(CN(C(=O)CN2C(=O)c3ccccc3S2(=O)=O)C(C(=O)NCC2CCCO2)c2ccco2)c1 (stereo not shown) | -50.1
30 | COc1ccccc1NC(=S)N1CCN(C/C=C/c2ccccc2)CC1 | 7.29
31 | COc1ccc(C2NN=C(c3ccc(C)cc3)S2)cc1OC (stereo not shown) | 16.1
32 | O=C(/C=C/c1cccc([N+](=O)[O-])c1)OC1CCCCC1=O (stereo not shown) | 9.96
33 | Cc1c(C(=O)NCc2ccccc2CN2CCCC2)oc2ccc(F)cc12 | -57.4
34 | Cc1nc2c(-c3ccccc3)c[nH]n2c(=O)c1Cc1ccccc1 | 13.3
35 | CC1CCN(C(=O)C2CCN(CCCc3ccccc3)CC2)CC1.O=C(O)C(=O)O | -23.5
36 | Cc1cccc2[nH]c3c(N4CCN(C(=O)c5ccco5)CC4)ncnc3c12 | -5.77
37 | CCOC(=O)c1ccc(NC(=S)N(CCN2CCCCCC2)Cc2cccs2)cc1 | 8.82
38 | COc1cccc(CN2CCCC(C(=O)c3ccc4c(c3)OCO4)C2)c1OC (stereo not shown) | -25.3
39 | COc1ccc(CN2C3CCCC2CC(NC(=O)Nc2ccccc2C)C3)cc1 (stereo not shown) | -36.5
40 | COc1ccc(CCNC(=O)/C(=C/c2cccnc2)NC(=O)c2ccccc2)cc1 | 3.27
41 | COc1ccc(C(C)n2c(C)c3c(C)nnc(C)c3c2C)cc1 (stereo not shown) | -52.3
42 | O=C(OCC(=O)N1CCOCC1)c1cnc(Cl)c(Cl)c1 | -0.0536
43 | Cc1cc(C(=O)NC2CC(C)(C)Cc3c2cnn3-c2cccc(F)c2)nn1C (stereo not shown) | 9.79
44 | CC1CN(c2nn3c(=O)c4ccccc4nc3c3ccccc23)CC(C)O1 (stereo not shown) | -0.465

Row | SMILES | hERG current change (%, negative = inhibition) at 1uM [%]
45 | CCOc1ccc2nc(NC(=O)c3cc([N+](=O)[O-])ccc3N3CCOCC3)sc2c1 | 8.4
46 | OCCC1CN(Cc2cccc3nccnc23)CCN1Cc1ccc(F)cc1 (stereo not shown) | -7.96
47 | Cn1nc(C(F)(F)F)cc1Oc1ncc(C(F)(F)F)cc1Cl | 12.5
48 | CC1C=CCC2C(=O)N(c3ccccc3OC(=O)c3cccs3)C(=O)C12 (stereo not shown) | 9.04
49 | O=C(CSc1ccccc1)Nc1nnc(COc2ccc(Cl)cc2)s1 | 3.34
50 | O=C(Nc1ncn[nH]1)c1ccc([N+](=O)[O-])cc1[N+](=O)[O-] | 18.3
51 | N=c1c(S(=O)(=O)c2ccc(Cl)cc2)cc2c(=O)n3ccccc3nc2n1CC1CCCO1 (stereo not shown) | 6.52
52 | COc1ccc(C[C@H]2CN3C(=NC[C@@H]3Cc3ccccc3)N2CCNC(=O)c2ccc(C)c(Br)c2)cc1 | -16.7
53 | O=C(NCCN1CCN(C(=O)c2ccc([N+](=O)[O-])cc2)CC1)C(=O)Nc1ccc(F)cc1 | -84.3
54 | CCc1ccc(N2C(=O)CC(N3CCN(Cc4ccc5c(c4)OCO5)CC3)C2=O)cc1 (stereo not shown) | -1.13
55 | O=C1NC(c2ccc3c(c2)OCO3)Oc2ccccc21 (stereo not shown) | 7.7
56 | COc1ccc[nH]c1=O | 1.28
57 | O=C(CN1CCCCC1)Nc1ccccc1-c1ccccc1 | 14.4
58 | CCOc1cc(CN2CCCC(CO)(Cc3ccc(F)cc3F)C2)ccc1OC (stereo not shown) | -10.8
59 | CC(=O)c1ccc2c(c1)OCCOCCOCCO2 | 12.3
60 | Cn1c(CCNC(=O)c2ccccc2F)nnc1SCc1nc2ccccc2c(=O)[nH]1 | 11.4
61 | COc1ccc(-c2cc(C3CCN(Cc4cccc(C(F)(F)F)c4)CC3)[nH]n2)cc1 | -13
62 | CCN(CC)CCCn1c(SCC(=O)Nc2cccc(F)c2)nnc1-c1ccoc1C | -63
63 | COc1ccc(OC)c(CN2CCC(Cc3ccccc3)CC2)c1.O=C(O)C(=O)O | -61.9
64 | CCOC(=O)C1(CCOc2ccccc2)CCN(Cc2ccc3nonc3c2)CC1 | 0.31
65 | O=C1NC(=O)C(CCc2ccncc2)(CCc2ccncc2)C(=O)N1Cc1ccccc1 | -43.4
66 | COc1ccc(C(=O)NC2CC2)cc1OC1CCN(Cc2ccc(SC)cc2)CC1 | -96.9

Row | SMILES | hERG current change (%, negative = inhibition) at 1uM [%]
67 | c1csc(CN2CCN(Cc3cccs3)C2c2cccs2)c1 | 4.62
68 | COc1ccc2c(c1)c1c3n2CCN(C)C3=NCC1.Cl | -54.9
69 | Cc1nnc(C)c2c(C)n(C(C)c3ccccc3)c(C)c12 (stereo not shown) | -1.28
70 | C=CCN=C1SC(C)C(=O)N1S(=O)(=O)c1ccccc1 (stereo not shown) | 4.31
71 | Cl.Fc1cccc(Nc2c3c(nc4ccccc24)CCC3)c1 | -9.35
72 | CCN1CCN(C(=O)c2cc3cc([N+](=O)[O-])ccc3oc2=O)CC1 | -1.11
73 | O=C(CSc1nc2ccccc2c(=O)[nH]1)N1CCN(c2ccccc2)CC1 | 12.9
74 | CCOC(=O)Cc1nnc(NC(=O)c2ccco2)s1 | 5.45
75 | Cc1ccc(/C=N/NC(=O)c2nnn(-c3nonc3N)c2CSc2ccccc2)cc1 | 11.4
76 | O=C(CNC(=O)/C(=C\c1ccccc1)NC(=O)c1ccc(Br)cc1)OCc1ccccc1 | -68.1
77 | CCOc1ccc(N=C2NC(=O)CS2)cc1 | 11.1
78 | CCN(CC)CCn1c(=N)n(CC(O)COc2cccc(C)c2)c2ccccc21.Cl (stereo not shown) | -22.1
79 | O=C(CN1C(=O)CSc2ccccc21)N1CCc2ccccc21 | 9.93
80 | CCc1ccc2oc(-c3ccc(OC)cc3)cc(=[NH+]c3cccc(C(=O)O)c3)c2c1.F[B-](F)(F)F | 4.56
81 | O=C(NC1CCCCC1)C1CCN(c2nnnn2-c2ccccc2)CC1 | 3.39
82 | CN(C)CCn1cnc2c(c1=N)C(c1ccccc1)c1ccc3ccccc3c1O2 (stereo not shown) | -78.1
83 | COc1ccc2c(c1)sc(N)[n+]2Cc1cc(C)cc2cccnc12.[Br-] | -26.5
84 | CCCn1c(N)c(C(=O)CN(C)CC(=O)Nc2ccc(F)cc2)c(=O)[nH]c1=O | -20
85 | Cc1cc(C)cc(N2C(=O)CC(c3ccccc3)CC2=O)c1 | 10.3
